Data: PubChem BioAssay (Tox21)
Several values for one entry are separate records, joined by “and”; a condition that tells them apart may be missing. Identical values can stand only once. Records with an inconclusive call do not appear. A call without a number means that no potency is given here. Some structures have more than one record in an assay (separate samples or runs), and their calls can disagree. Activity calls are given as the source filed them. The call rests on the fitted dose curve; in most records, active means well fitted curve in the direction sought with a large enough effect in the repeat runs; inconclusive means weak or mixed curves; inactive means no such curve, though single readings can be large; an effect the other way counts as inactive or inconclusive.

Key:
[1] = Human pregnane X receptor (PXR) small molecule agonists, qHTS cell viability counter screen (AID 1346977); further: nearly all actives have a fitted effect of over 50% in size; further: potency means the concentration at half of the fitted maximal effect
In short: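 Viability counter screen: CellTiter-Fluor signal in PXR-Luc HepG2 cells, 24hr compound exposure, 37C, 5% CO2.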

[2] = Caspase-3/7 induction in HepG2 cells by small molecules, qHTS assay (AID 1346978); further: nearly all actives have a fitted effect of over 15% in size; further: potency means the concentration at half of the fitted maximal effect
In short: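 Wild-type HepG2 cells (2,000/well) were settled 5 h at 37 C, 5% CO2, then exposed to compounds in DMSO for 17 h. Caspase-3/7 activity was read by luminescence 30 min after adding Caspase-Glo 3/7 reagent at room temperature.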

[3] = Caspase-3/7 induction in CHO-K1 cells by small molecules, qHTS cell viability counter screen (AID 1346979); further: nearly all actives have a fitted effect of over 35% in size; further: potency means the concentration at half of the fitted maximal effect
In short: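 Viability readout by fluorescence (CellTiter-Fluor) on wild-type CHO-K1 cells exposed for 16hr at 37C and 5% CO2 to compounds delivered in DMSO; reagent incubated 1hr before reading.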

[4] = Caspase-3/7 induction in CHO-K1 cells by small molecules, qHTS assay (AID 1346980); further: nearly all actives have a fitted effect of over 15% in size
In short: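 Wild-type cells were seeded at 1,500 per well and settled 5 hr at 37 C, 5% CO2, then exposed to DMSO-dissolved compounds for 17 hr. Caspase-Glo 3/7 reagent was added, and luminescence was read after 30min at room temperature.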

[5] = Caspase-3/7 induction in HepG2 cells by small molecules, qHTS cell viability counter screen (AID 1346981); further: series mostly up to about 92 µM; nearly all actives have a fitted effect of over 30% in size
In short: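 Cell viability is measured as a cytotoxicity counter screen alongside the Caspase-Glo 3/7 readout in identical wells. Wild-type HepG2 cells are treated with test compounds for 16 hr at 37 C before CellTiter-Fluor addition and a 1-hr incubation.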

[6] = biological target: Nuclear receptor subfamily 1 group I member 2 (Rattus norvegicus) (UniProt Q9R1A7); experiment: Rat pregnane X receptor (rPXR) activation by small molecules, qHTS assay (AID 1346983); details: rPXR luciferase reporter cells, One-Glo luminescence, 24 h; max activation: stronger effect = higher value; further: nearly all actives have a fitted effect of over 20% in size
Sequence of Nuclear receptor subfamily 1 group I member 2 (Rattus norvegicus) (Q9R1A7 whole entry, looked up): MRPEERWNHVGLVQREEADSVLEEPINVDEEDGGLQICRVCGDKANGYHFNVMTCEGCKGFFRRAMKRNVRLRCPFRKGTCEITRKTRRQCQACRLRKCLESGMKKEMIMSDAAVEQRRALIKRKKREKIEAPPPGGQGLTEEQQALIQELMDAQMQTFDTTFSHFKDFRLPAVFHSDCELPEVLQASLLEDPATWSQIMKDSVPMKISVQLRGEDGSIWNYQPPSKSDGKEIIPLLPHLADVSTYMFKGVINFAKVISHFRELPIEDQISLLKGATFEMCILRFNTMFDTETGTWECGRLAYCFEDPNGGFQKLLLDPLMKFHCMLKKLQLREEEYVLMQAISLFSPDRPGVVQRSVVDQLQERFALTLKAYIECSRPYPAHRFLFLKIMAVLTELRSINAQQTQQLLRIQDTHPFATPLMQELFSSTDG
In short: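 Cell-based rPXR luciferase reporter assay, 2,000 cells per well, rested 5hr at 37 C before compound addition in DMSO, then 24 hr at 37 C. One-Glo reagent was added and luminescence read after 30 min at room temperature.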

[7] = biological target: Voltage-gated inwardly rectifying potassium channel KCNH2 (Homo sapiens) (UniProt Q12809); experiment: Human Ether-a-go-go-Related Gene (hERG) channel small molecule antagonists: fluorescence cell-based qHTS assay (AID 1671200); further: nearly all actives have a fitted effect of over 50% in size; further: potency means the concentration at half of the fitted maximal effect
Sequence of Voltage-gated inwardly rectifying potassium channel KCNH2 (Homo sapiens) (Q12809 whole entry, looked up): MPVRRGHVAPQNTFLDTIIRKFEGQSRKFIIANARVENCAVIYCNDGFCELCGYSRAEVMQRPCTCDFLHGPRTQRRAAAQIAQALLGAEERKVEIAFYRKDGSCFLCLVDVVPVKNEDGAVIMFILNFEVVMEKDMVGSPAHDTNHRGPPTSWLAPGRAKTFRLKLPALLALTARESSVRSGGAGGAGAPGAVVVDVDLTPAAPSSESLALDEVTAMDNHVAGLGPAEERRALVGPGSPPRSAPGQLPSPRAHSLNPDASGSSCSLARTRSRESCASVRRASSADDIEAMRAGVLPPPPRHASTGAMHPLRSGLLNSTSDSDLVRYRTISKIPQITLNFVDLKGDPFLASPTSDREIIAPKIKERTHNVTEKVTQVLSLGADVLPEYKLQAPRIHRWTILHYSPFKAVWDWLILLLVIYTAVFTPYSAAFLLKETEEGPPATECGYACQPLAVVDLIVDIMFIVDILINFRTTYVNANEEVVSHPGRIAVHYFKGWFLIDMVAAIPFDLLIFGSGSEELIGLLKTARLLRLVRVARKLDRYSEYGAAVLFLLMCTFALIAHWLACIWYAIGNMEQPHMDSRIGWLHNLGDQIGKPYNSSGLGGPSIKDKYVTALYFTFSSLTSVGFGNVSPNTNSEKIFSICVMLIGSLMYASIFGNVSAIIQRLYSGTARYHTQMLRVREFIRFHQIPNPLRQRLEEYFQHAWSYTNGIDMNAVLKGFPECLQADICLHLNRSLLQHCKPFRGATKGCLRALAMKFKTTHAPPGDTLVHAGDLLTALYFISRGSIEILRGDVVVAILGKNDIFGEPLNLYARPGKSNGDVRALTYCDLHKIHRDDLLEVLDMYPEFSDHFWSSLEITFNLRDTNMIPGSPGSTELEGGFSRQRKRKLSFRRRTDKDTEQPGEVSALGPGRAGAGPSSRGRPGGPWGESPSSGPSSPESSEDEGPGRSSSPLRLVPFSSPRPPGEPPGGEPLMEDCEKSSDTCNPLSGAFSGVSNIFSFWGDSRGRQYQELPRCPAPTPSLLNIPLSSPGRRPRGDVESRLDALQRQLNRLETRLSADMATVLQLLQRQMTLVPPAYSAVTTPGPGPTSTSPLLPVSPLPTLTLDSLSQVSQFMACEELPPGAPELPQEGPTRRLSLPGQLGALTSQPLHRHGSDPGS
In short: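 Thallium served as the potassium surrogate; its influx into dye-loaded U2OS cells carrying the channel was measured by fluorescence over 2 min.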

[8] = biological target: Nuclear receptor subfamily 1 group I member 2 (Homo sapiens) (UniProt O75469); experiment: Human pregnane X receptor (PXR) small molecule agonists, qHTS assay (AID 1346982); further: nearly all actives have a fitted effect of over 35% in size; further: potency means the concentration at half of the fitted maximal effect
Sequence of Nuclear receptor subfamily 1 group I member 2 (Homo sapiens) (O75469 whole entry, looked up): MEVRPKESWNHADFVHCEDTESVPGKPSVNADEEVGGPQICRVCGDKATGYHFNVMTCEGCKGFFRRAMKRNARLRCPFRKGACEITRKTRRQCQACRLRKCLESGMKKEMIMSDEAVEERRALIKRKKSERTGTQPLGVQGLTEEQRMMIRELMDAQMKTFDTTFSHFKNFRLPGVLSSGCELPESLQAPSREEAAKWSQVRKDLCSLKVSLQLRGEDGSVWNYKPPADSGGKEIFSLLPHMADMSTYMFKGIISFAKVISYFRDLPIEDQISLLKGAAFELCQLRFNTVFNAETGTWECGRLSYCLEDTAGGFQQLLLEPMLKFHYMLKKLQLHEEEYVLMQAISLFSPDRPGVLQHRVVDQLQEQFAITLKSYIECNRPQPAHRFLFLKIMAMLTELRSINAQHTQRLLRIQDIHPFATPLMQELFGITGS
In short: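 Cells: HepG2 stably carrying PXR-Luc. Medium held 5% charcoal-stripped FBS. Compounds in DMSO added after 5 hr plating, incubated 24 hr, then luminescence quantified with ONE-Glo.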

[9] = biological target: Cytochrome P450 2D6 (Homo sapiens) (UniProt P10635); experiment: Cytochrome P450 Family 2 Subfamily D Member 6 (CYP2D6) small molecule antagonists: luciferase reporter qHTS assay (AID 1671196); further: nearly all actives have a fitted effect of over 50% in size; further: potency means the concentration at half of the fitted maximal effect
Sequence of Cytochrome P450 2D6 (Homo sapiens) (P10635 whole entry, looked up): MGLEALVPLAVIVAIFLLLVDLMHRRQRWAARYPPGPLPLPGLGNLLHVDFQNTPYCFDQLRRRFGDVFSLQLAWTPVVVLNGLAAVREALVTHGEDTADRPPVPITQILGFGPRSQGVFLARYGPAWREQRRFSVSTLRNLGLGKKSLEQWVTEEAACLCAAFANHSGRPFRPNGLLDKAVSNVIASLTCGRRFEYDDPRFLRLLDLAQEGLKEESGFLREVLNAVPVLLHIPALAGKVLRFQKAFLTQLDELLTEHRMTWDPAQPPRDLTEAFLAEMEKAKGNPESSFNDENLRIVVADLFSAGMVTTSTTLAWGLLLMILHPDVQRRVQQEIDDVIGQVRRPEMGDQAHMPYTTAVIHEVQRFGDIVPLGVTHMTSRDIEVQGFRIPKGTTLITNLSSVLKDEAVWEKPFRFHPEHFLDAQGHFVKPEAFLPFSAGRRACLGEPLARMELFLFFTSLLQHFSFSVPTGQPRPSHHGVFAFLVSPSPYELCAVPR
In short: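 Enzyme and proluciferin substrate were first combined with test chemical for 10 min at room temperature. Adding NADPH regeneration solution started a 1 h reaction, stopped with luciferin detection reagent and read by luminescence 20 min later.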

[10] = biological target: Cytochrome P450 2C19 (Homo sapiens) (UniProt P33261); experiment: Cytochrome P450 Family 2 Subfamily C Member 19 (CYP2C19) small molecule antagonists: luciferase reporter qHTS assay (AID 1671197); further: nearly all actives have a fitted effect of over 65% in size; further: potency means the concentration at half of the fitted maximal effect
Sequence of Cytochrome P450 2C19 (Homo sapiens) (P33261 whole entry, looked up): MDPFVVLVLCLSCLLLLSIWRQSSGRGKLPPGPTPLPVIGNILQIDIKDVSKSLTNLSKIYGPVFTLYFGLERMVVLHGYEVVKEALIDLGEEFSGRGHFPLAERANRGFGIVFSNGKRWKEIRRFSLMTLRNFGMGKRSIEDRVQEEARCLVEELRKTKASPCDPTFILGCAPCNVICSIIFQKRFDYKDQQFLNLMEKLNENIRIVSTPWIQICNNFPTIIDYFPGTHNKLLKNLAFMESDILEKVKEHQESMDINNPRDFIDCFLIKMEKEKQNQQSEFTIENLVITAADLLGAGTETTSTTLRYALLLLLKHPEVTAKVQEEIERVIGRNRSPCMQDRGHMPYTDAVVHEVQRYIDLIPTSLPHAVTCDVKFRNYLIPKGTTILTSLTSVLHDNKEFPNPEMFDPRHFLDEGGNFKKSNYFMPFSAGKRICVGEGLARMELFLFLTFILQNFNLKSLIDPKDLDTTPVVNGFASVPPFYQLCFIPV
In short: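 Luminescent readout of CYP2C19 activity: luciferin product detected 20 min after adding detection reagent. Before that, compound and enzyme-substrate mix preincubated 10 min at room temperature; NADPH-regenerating system started a 1 h, 37C reaction. Ketoconazole as positive control.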

[11] = biological target: Cytochrome P450 2C9 (Homo sapiens) (UniProt P11712); experiment: Cytochrome P450 Family 2 Subfamily C Member 9 (CYP2C9) small molecule antagonists: luciferase reporter qHTS assay (AID 1671198); further: nearly all actives have a fitted effect of over 50% in size; further: potency means the concentration at half of the fitted maximal effect
Sequence of Cytochrome P450 2C9 (Homo sapiens) (P11712 whole entry, looked up): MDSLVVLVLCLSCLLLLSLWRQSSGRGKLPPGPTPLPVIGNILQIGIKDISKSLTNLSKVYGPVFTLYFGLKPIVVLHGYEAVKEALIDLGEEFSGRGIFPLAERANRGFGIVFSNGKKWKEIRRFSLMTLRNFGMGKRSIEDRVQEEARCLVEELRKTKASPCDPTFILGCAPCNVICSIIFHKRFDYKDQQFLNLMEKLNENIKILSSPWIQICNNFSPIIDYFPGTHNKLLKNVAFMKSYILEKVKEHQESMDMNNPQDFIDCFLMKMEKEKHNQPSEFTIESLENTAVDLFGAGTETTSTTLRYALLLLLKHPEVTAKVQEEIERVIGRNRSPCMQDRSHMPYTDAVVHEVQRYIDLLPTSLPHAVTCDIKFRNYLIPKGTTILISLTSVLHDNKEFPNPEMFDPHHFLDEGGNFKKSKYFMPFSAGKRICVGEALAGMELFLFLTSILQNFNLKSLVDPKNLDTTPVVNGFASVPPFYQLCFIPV
In short: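 CYP2C9 activity was measured with a P450-Glo proluciferin substrate. Enzyme–substrate mix was held with compound for 10 min at room temperature, then NADPH regeneration solution was added for 1 h at 37C. Luciferin product was read as luminescence.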

[12] = biological target: Cytochrome P450 1A2 (Homo sapiens) (UniProt P05177); experiment: Cytochrome P450 Family 1 Subfamily A Member 2 (CYP1A2) small molecule antagonists: luciferase reporter qHTS assay (AID 1671199); further: nearly all actives have a fitted effect of over 50% in size; further: potency means the concentration at half of the fitted maximal effect
Sequence of Cytochrome P450 1A2 (Homo sapiens) (P05177 whole entry, looked up): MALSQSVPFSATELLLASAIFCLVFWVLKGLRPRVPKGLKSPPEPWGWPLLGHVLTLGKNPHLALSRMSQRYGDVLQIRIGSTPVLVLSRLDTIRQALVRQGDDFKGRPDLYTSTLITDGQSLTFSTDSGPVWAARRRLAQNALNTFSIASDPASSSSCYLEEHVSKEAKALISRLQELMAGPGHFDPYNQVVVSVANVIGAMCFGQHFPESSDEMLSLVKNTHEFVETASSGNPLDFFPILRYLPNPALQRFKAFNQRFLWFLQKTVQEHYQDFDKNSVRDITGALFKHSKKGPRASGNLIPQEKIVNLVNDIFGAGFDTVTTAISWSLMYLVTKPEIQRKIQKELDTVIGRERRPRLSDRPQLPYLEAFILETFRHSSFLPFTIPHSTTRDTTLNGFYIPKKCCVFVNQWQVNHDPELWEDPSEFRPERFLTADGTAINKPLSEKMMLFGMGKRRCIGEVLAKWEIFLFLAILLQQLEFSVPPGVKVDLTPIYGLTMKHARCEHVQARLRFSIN
In short: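 Compounds were incubated with CYP1A2 and a luminogenic proluciferin substrate for 10 min at room temperature before the reaction was started with NADPH regeneration solution. After 1 h, detection reagent was added and light output, proportional to CYP activity, was recorded.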

[13] = biological target: Cytochrome P450 3A4 (Homo sapiens) (UniProt P08684); experiment: Cytochrome P450 Family 3 Subfamily A Member 4 (CYP3A4) small molecule antagonists: luciferase reporter qHTS assay (AID 1671201); further: nearly all actives have a fitted effect of over 50% in size; further: potency means the concentration at half of the fitted maximal effect
Sequence of Cytochrome P450 3A4 (Homo sapiens) (P08684 whole entry, looked up): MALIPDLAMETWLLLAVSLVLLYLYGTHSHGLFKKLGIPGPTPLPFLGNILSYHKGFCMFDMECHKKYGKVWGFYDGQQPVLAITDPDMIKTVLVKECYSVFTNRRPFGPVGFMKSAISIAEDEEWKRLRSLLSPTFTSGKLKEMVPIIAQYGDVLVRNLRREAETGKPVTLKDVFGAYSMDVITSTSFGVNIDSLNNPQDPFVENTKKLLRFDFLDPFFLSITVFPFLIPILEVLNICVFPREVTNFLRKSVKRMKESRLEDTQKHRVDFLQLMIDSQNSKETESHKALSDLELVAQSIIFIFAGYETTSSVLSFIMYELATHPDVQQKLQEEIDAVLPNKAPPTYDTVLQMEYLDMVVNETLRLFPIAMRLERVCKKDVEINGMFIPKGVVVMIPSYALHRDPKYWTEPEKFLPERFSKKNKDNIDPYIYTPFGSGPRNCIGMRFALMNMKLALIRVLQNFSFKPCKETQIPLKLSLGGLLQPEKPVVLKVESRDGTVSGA
In short: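 Relative luminescence units after 20 min with luciferin detection reagent served as read-out. Beforehand, CYP3A4 turned over a proluciferin substrate for 1 h at room temperature with NADPH regeneration, following 10 min compound preincubation.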

[14] = biological target: Nuclear receptor subfamily 1 group I member 2 (Homo sapiens) (UniProt O75469); experiment: CYP3A4 induction through human pregnane X receptor (PXR) by small molecules, qHTS assay (AID 1346984); further: nearly all actives have a fitted effect of over 40% in size; further: potency means the concentration at half of the fitted maximal effect
In short: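 Quantitative HTS in DPX-2 cells, i.e. HepG2 transfected with PXR response element and CYP3A4-promoter luciferase. Compounds in DMSO incubated 24hr at 37C; then P450-Glo CYP3A4 substrate, 3uM final, 3hr; One-Glo luminescence.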

[15] = biological target: Nuclear receptor subfamily 1 group I member 2 (Homo sapiens) (UniProt O75469); experiment: Human pregnane X receptor (PXR) activation by small molecules, qHTS assay (AID 1346985); further: nearly all actives have a fitted effect of over 40% in size
In short: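 DPX-2 cells (HepG2 co-transfected with a PXR response element and a CYP3A4-promoter luciferase construct) were seeded at 2,000 per well, rested 5 hr at 37C, then exposed to DMSO-dissolved compounds for 24 hr. Activation was read as luciferase luminescence.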

Structure (SMILES)	Potency [1]	Potency [2]	Potency [3]	Potency [4]	Potency [5]	max activation [6]	Potency [7]	Potency [8]	Potency [9]	Potency [10]	Potency [11]	Potency [12]	Potency [13]	Potency [14]	outcome [15]
O=C1NS(=O)(=O)c2ccccc21	inactive	inactive	inactive	inactive	inactive	-1.81% (inactive)	inactive	–	–	–	–	–	–	–	–
COc1ccc2c(c1)c(CC(=O)O)c(C)n2C(=O)c1ccc(Cl)cc1	inactive	inactive	61.5 µM (active)	inactive	–	–	inactive	inactive	35.8 µM (active) and inactive	inactive	22.6 µM (active) and 17.8 µM (active) and 13.8 µM (active)	inactive	inactive	–	–
C/C=C/C=C/C(=O)O	inactive	inactive	inactive	inactive	inactive	0.352% (inactive)	inactive	–	–	–	–	–	–	–	–
CC(C)NCC(O)c1ccc(O)c(O)c1 (stereo not drawn)	inactive	inactive	inactive	inactive	inactive	–	inactive	–	–	–	–	–	–	–	–
Cc1ncc([N+](=O)[O-])n1C	inactive	inactive	inactive	inactive	–	–	inactive	inactive	inactive	inactive	inactive	inactive	inactive	–	–
CCN(Cc1c(F)cccc1Cl)c1c([N+](=O)[O-])cc(C(F)(F)F)cc1[N+](=O)[O-]	inactive	inactive	54.5 µM (active)	inactive	–	–	inactive	8.63 µM (active)	inactive	2.24 µM (active)	7.96 µM (active)	inactive	0.399 µM (active)	–	–
CCCCCCCCCCCCCCCC[N+](C)(C)Cc1ccccc1	–	70.8 µM (active) and inactive	50.1 µM (active) and 39.3 µM (active) and 29.8 µM (active)	inactive	–	-17.4% (inactive)	1.79 µM (active) and 4.98 µM (active) and 6.74 µM (active)	inactive	923 nM (active) and 406 nM (active) and 389 nM (active)	32.7 µM (active) and 51.2 µM (active) and 27.5 µM (active)	82.2 µM (active) and 36.2 µM (active) and 30.9 µM (active)	36.7 µM (active) and 72.3 µM (active) and inactive	inactive	inactive	inactive
O=CC(=O)c1ccccc1	inactive	inactive	–	inactive	inactive	–	inactive	inactive	12.6 µM (active)	35.6 µM (active)	inactive	35.6 µM (active)	inactive	–	–
Cc1cc(=O)oc2cc(O)ccc12	inactive	inactive	–	inactive	–	-6.81% (inactive)	inactive	inactive	inactive	inactive	inactive	31.7 µM (active) and 25.2 µM (active) and 17.4 µM (active)	inactive	inactive	inactive
CCCCNC(=O)NS(=O)(=O)c1ccc(C)cc1	inactive	inactive	inactive	inactive	–	–	inactive	–	–	–	–	–	–	–	–
CC(=O)CC(c1ccccc1)c1c(O)c2ccccc2oc1=O (stereo not drawn)	inactive	–	68.9 µM (active) and inactive	inactive	inactive	-3.82% (inactive)	inactive	–	–	–	–	–	–	–	–
CCCC[P+](CCCC)(CCCC)CCCC	inactive	inactive	inactive	inactive	–	–	21.8 µM (active) and 22.3 µM (active) and 12.3 µM (active)	–	–	–	–	–	–	–	–
NC(=O)n1c(O)c(C(=O)c2cccs2)c2cc(Cl)ccc21	–	inactive	–	inactive	–	4.95% (inactive)	inactive	–	inactive	–	12.3 µM (active)	15.5 µM (active)	–	28.2 µM (active)	–
COc1ccc(OC(F)(F)F)cc1CN[C@H]1CCCN[C@H]1c1ccccc1	54.5 µM (active)	–	61.1 µM (active)	inactive	–	–	–	4.86 µM (active)	–	79.6 µM (active)	–	–	1.78 µM (active)	–	–
CCCCC1(COC(=O)CCC(=O)O)C(=O)N(c2ccccc2)N(c2ccccc2)C1=O	inactive	inactive	inactive	inactive	–	–	inactive	–	–	–	–	–	–	–	–
C=C1CC[C@H](O)C/C1=C\C=C1/CCC[C@]2(C)[C@@H]([C@H](C)CCCC(C)C)CC[C@@H]12	inactive	–	48.1 µM (active)	–	–	1.13% (inactive)	inactive	17.1 µM (active)	inactive	35.3 µM (active)	25 µM (active)	–	–	inactive	–
CCOc1ccc(NC(C)=O)cc1	inactive	inactive	inactive	inactive	–	–	inactive	inactive	inactive	–	inactive	–	inactive	–	–
